Screening results deposited in PubChem BioAssay by several laboratories.
A selection: hits, their analogues and other compounds. The true share with any hit is near 28%.
D1 allo mod: allosterically modulates the human D1 dopamine receptor | P21728 | 58,000 compounds, 5.9% hits | B-score at 10 µM | HEK293 D1, CRE-luciferase, dopamine EC30 potentiation; actives deviate in either direction;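 active = luminescence count or its row- and column-corrected plate score outside the 99.7% band of the plate's sample wells, on either side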
CYP2C19 inhib: inhibitors of human CYP2C19; 96,000 compounds, 21% hits; P33261; CYP2C19 Supersomes, luciferin-H EGE luminescence, 30 min; inhibition, % at 5 µM;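 active = CYP2C19 inhibition above a set limit at 5 µM in the primary screen, cut at about 50% in these data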;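 also: plate controls were negative control wells for no effect and 2.5 mM tranylcypromine positive control for full effect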
Target sequence (P33261 whole entry, looked up): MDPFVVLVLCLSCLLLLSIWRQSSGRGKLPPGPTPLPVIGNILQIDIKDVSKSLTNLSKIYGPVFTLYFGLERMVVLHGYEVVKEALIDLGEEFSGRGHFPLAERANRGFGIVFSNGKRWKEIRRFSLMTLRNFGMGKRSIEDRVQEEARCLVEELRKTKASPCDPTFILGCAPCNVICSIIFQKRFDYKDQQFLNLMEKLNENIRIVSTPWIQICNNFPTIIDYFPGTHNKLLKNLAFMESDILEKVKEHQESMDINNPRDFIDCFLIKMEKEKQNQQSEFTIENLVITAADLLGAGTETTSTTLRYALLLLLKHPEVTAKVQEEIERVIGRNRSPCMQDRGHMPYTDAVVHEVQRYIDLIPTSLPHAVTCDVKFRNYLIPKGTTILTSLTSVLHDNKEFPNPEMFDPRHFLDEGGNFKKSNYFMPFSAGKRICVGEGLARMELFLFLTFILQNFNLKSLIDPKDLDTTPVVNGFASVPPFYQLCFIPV
CYP2C19 act: activators of human cytochrome P450 2C19. recombinant CYP2C19, luciferin-H EGE luminescence; stronger effect = higher value; 0 = fully inhibited enzyme, 1 = untreated enzyme. P33261. activation factor at 5 µM. 96,000 tested, under 10 active;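 active = activation factor of at least 2 at 5 µM in the primary screen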;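 also: 0 = wells with 2.5 mM tranylcypromine and 1 = vehicle-only wells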
CYP2C9 activ: increases human cytochrome P450 2C9 activity; P11712; recombinant CYP2C9, luciferin-H conversion, luminescence; stronger effect = higher value; factor 1 = untreated enzyme, 0 = blocked; activation factor at 5 µM; 96,000 compounds, 1.4% hits; AID 1024;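 active = activation factor of 2 or more for CYP2C9 at a 5 µM dose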;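 also: 0 = sulfaphenazole-blocked wells and 1 = vehicle-only wells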
CYP2C9 inh: blocks human cytochrome P450 2C9; CYP2C9 Supersomes, luciferin-H conversion, luminescence; inhibition, % at 5 µM; 96,000 compounds, 20% hits; AID 777;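 active = blocking of liver enzyme CYP2C9 beyond about 50% at 5 µM, limit read from the data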
hDAT+cocaine: human DAT dopamine uptake with cocaine, either direction | AID 449768 | 110,000 compounds, 1.3% hits | B-score at 10 µM | Q01959 | LLC-PK1 hDAT cells, [14C]-dopamine uptake with cocaine IC80; actives deviate in either direction;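 active = Z score or B-score, a plate-position-corrected score, falls beyond the plate's 99.7% confidence bounds, in either direction; inactive = both scores lie inside the 99.7% bounds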;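 also: scored against the spread of the other compound wells on the same plate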
* marks the source's active call; other numbers are inactive results; x = not tested or not shown.

SMILES	D1 allo mod	CYP2C19 inhib	CYP2C19 act	CYP2C9 activ	CYP2C9 inh	hDAT+cocaine
CC1(C)Nc2ccc(O)cc2-c2c1ssc2=S	x	x	x	x	x	0.53
O=C1C2C3c4ccccc4C(c4ccccc43)C2C(=O)N1Cc1cccnc1 (configuration not stated)	x	68*	0.3	0.7	26	-0.69
O=C(Cn1c(-c2ccco2)nc2ccccc21)N1CCCCC1	-0.017	-8	1.1	1.1	-8	-0.033
Cc1nn(Cc2cccc(C(=O)NCC(C)C)c2)c(C)c1Br	x	x	x	x	x	1.9
O=C(CN(Cc1ccco1)C(=O)CNS(=O)(=O)c1ccc(Cl)cc1)NCc1ccc(F)cc1	0.097	x	x	x	x	-0.27
CCCCOc1ccccc1NC(=O)CSc1nnnn1C(C)(C)C	0.8	56*	0.4	0.3	74*	0.099
CCOC(=O)c1c(-c2ccc(C)c(C)c2)csc1NC(=O)C1CC=CCC1C(=O)O (configuration not stated)	x	10	0.9	0.2	76*	x
CC1(C)Cc2c(c(N3CCOCC3)nc3sc4c(=O)[nH]cnc4c23)CS1	x	-9	1.1	0.8	24	-0.027
Cc1c(C(=O)N2CCCC2)nnn1-c1nonc1N	-0.31	52*	0.5	1	3	-1.3
Cc1nc2c(C(=O)NCCc3ccccc3)c[nH]n2c(=O)c1Cl	1	-3	1	0.4	64*	0.05
O=C(Nc1ccn(Cc2ccccc2F)n1)c1ccc(COc2cccc(Br)c2)cc1	x	19	0.8	0.1	88*	0.85
CCOc1cc(C2C(C#N)=C(N)OC3CCCC(=O)C32)ccc1OCCN1CCOCC1 (configuration not stated)	-0.58	-7	1.1	1.1	-10	-0.53
O=S(=O)(c1ccc(-c2cn3ccccc3n2)cc1)N1CCOCC1	0.16	5	0.9	0.5	55*	-0.24
COc1ccc2c(c1)C(C)=CC(C)(C)N2C(=O)CSc1nnc(-c2ccc(C)cc2)o1	0.62	66*	0.3	0.3	65*	0.018
CN(C(=O)COc1cc(=O)n(C)c2ccccc12)c1ccc(Br)cc1	0.3	8	0.9	0.3	67*	-0.75
Cc1ccc(NC(=O)CSc2nnc(-c3cccs3)n2Cc2ccco2)cc1	x	16	0.8	0.6	45	0.081
O=c1[nH]c2ccccc2n1CCCOc1ccccc1	0.31	82*	0.2	1	5	-0.01
O=c1oc2c(CN3CCOCC3)c(O)ccc2c2ccccc12	x	2	1	1	-1	-1.5
COc1ccccc1-c1cn(S(=O)(=O)c2ccc(F)cc2)nc1N	x	97*	0	0.1	86*	-1.9
O=C(NCC1c2ccccc2CCN1C(=O)CN1C(=O)c2ccccc2C1=O)C1CCCCC1 (configuration not stated)	x	-8	1.1	0.3	72*	0.062
C=CCOC(=O)Nc1ccc(Cl)cc1NC(=O)OCC=C	-0.64	93*	0.1	0.4	65*	-0.29
CC(C)(C)c1ccc(S(=O)(=O)CCc2ccccn2)cc1	x	68*	0.3	0.8	20	-0.27
CN(C)C(/C=C/Nc1ccc(C#N)cc1)=C(C#N)C#N	x	58*	0.4	0.8	25	0.31
COc1ccc(CCNC(=O)c2sc(=S)n(C)c2N)cc1	-0.17	42	0.6	0.4	60*	-0.85
NC(=O)C1CCN(C(=O)CSc2nc3ccccc3o2)CC1	x	-1	1	1.1	-11	-0.0044
SMILES	D1 allo mod	CYP2C19 inhib	CYP2C19 act	CYP2C9 activ	CYP2C9 inh	hDAT+cocaine
COc1ccccc1N1CCN(c2nc(C)nc3c2oc2ccccc23)CC1	2	32	0.7	0.7	26	0.0098
CCOC(=O)CSC1=C(C#N)C(C)C2=C(CCCC2=O)N1 (configuration not stated)	-0.11	94*	0.1	1	-3	0.12
N#Cc1ccc(-c2ccccc2)nc1SCC(=O)c1cccc(Cl)c1	x	31	0.7	0.4	63*	-0.36
CCOC(=O)c1ccc2nc3c(cc2c1)CCS3	0.083	4	1	0.5	47	0.91
Cc1sc(-n2c(C)cc(/C=N/n3cnnc3)c2C)c(C#N)c1C	x	89*	0.1	0.2	83*	-0.82
C=CCc1cc(C)ccc1OCC(O)CN1CCN(c2ccccc2)CC1 (configuration not stated)	x	20	0.8	0.9	12	0.31
O=C(NCC(c1cccnc1)N1CCN(c2ccccc2F)CC1)C1CCCCC1 (configuration not stated)	-0.32	79*	0.2	0.5	49	-0.95
CCCc1nc(SCC(=O)N2CCc3ccccc32)c2c(=O)n(C)c(=O)n(C)c2n1	-0.4	11	0.9	0.5	50*	x
CCN1C(=O)/C(=C\c2ccc3c(c2)OCO3)C(C(=O)OC)=C1C	x	15	0.8	0.6	39	0.017
COc1ccc(N2CC(C(=O)O)CC2=O)cc1 (configuration not stated)	x	x	x	x	x	0.15
CCOC(=O)Cc1csc(SC(C)C(=O)Nc2ccc(NC(C)=O)cc2)n1 (configuration not stated)	x	68*	0.3	0.1	91*	0.61
O=C(/C(=C/c1ccc(Cl)cc1)c1nc2ccccc2[nH]1)c1ccccc1	x	11	0.9	0.9	15	-0.51
Cc1c(CN(C)C)c2c(n1Cc1ccccc1)C(=O)c1ccc(Br)cc1-2	x	79*	0.2	0.4	63*	0.67
OC(COc1c(Br)cc(Br)cc1Br)CN1CCOCC1 (configuration not stated)	-1	92*	0.1	1	-4	-1.1
CCn1c(SCC(=O)NCCc2ccc(F)cc2)nnc1-c1cccs1	-0.34	12	0.9	0.9	14	0.53
CCc1nnc(SCC(=O)Nc2ccc3c(c2)OCO3)o1	x	72*	0.3	0.6	45	0.033
CC(=O)Nc1ccc(S(=O)(=O)N(Cc2ccccc2)C(C)C)cc1	x	52*	0.5	0.3	67*	1.4
COc1ccc(CC(=O)N2CC(C)CC(C)C2)cc1 (configuration not stated)	x	41	0.6	1	-3	0.35
COC(=O)COc1ccc(S(=O)(=O)Nc2ccccc2SC)cc1	-0.39	x	x	x	x	1.8
CC(Oc1ccccc1)C(=O)OCC(=O)NC(=O)NCc1ccco1 (configuration not stated)	-0.47	10	0.9	0.5	52*	-0.004
COc1ccc(-c2nnn(CC(=O)N(Cc3cccs3)C(C)C(=O)NC3CCCC3)n2)cc1OC (configuration not stated)	4*	57*	0.4	0.5	52*	-0.45
